The record followed here is PubChem BioAssay (NCI).

A short description of experiment [1]: NCI Yeast Anticancer Drug Screen. Data for the rad50 strain (AID 155).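 Also: 0% = growth of vehicle-only cultures of the same strain.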 Particulars: S. cerevisiae rad50 strain growth inhibition; at 50.0 µM; hits give high values. In outline:
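Genetically altered yeast (DNA repair pathway); compound treatment; growth inhibition vs vehicle ctrl.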

A short description of experiment [2]: NCI Yeast Anticancer Drug Screen. Data for the mec2-1 strain (AID 157). Particulars: S. cerevisiae mec2-1 strain, at 50.0 µM, hits give high values. A digest of the protocol: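 Yeast mec2-1 mutant treated with compound. Readout: growth inhibition vs vehicle controls.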
Experiment [3] can be described thus: NCI Yeast Anticancer Drug Screen. Data for the sgs1 mgt1 strain (AID 161).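 Also: 0% = growth of cultures given vehicle only.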 Particulars: S. cerevisiae sgs1 mgt1 strain, at 50.0 µM, hits give high values. In outline: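 Genetically altered yeast, compound exposure, growth inhibition relative to vehicle.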
A short description of experiment [4]: NCI Yeast Anticancer Drug Screen. Data for the cln2 rad14 strain (AID 165).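 Also: 0% = growth equal to vehicle treated cultures.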 Particulars: S. cerevisiae cln2 rad14 strain, at 50.0 µM, hits give high values. In outline:
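cln2 rad14 yeast strain; compound exposure; growth inhibition read vs vehicle controls.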

Experiment [5] in a line: NCI Yeast Anticancer Drug Screen. Data for the bub3 strain (AID 167). To be noted: S. cerevisiae bub3 mutant strain, at 50.0 µM, hits give high values. In outline:
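Yeast carrying a defined mutation is treated with each compound, and growth is compared with that of vehicle-exposed cells to give inhibition.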

The nature of experiment [6]: NCI Yeast Anticancer Drug Screen. Data for the mlh1 rad18 strain (AID 175). To be noted: S. cerevisiae mlh1 rad18 strain growth inhibition; at 50.0 µM; hits give high values. A digest of the protocol:
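Yeast w/ defined DNA-repair lesions; compound exposure; growth vs vehicle controls → % inhibition.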

Compounds without any hit were thinned out: in the full panel of roughly 79,000, 15% have a hit. A number with no mark means an inactive call. Calls of active or inactive are those of the source. Rule as the data show it: active = growth inhibition above about 70%; inactive = the rest.

Consider `COc1cccc[n+]1C`, for which the growth inhibition in experiment [1] was 10.2%; in experiment [2], 3.45%; in experiment [3], -2.15%; in experiment [4] it was 8.3%; in experiment [5], 5.4%; in experiment [6], 7.45%.
For `O=C1/C(=C/c2ccc3c(c2)OCO3)SC2C=Nc3ccccc3N12` (stereo unspecified), the growth inhibition in experiment [1] is -14%; in experiment [2] it was -20.3%; in experiment [3], 1.2%; in experiment [4] it was -7.45%; in experiment [5], 2.5%; in experiment [6], -8.65%.
Consider `O=C(O)CCCc1ccc2c(c1)oc1ccccc12`, for which the growth inhibition in experiment [1] was -18.6%; in experiment [2], -6.3%; in experiment [3] it was 1.5%; in experiment [4], -18.6%; in experiment [5] it was 13.6%; in experiment [6] it was 20.9%.
For `O=C(C[n+]1cc(Br)cc(Br)c1)c1ccc(Br)cc1`, the growth inhibition was -16.9% in experiment [1]; -0.15% in experiment [2]; -0.05% in experiment [3]; -0.9% in experiment [4]; -4.95% in experiment [5]; 37.9% in experiment [6].
On to `CC(=O)C1C(=O)C(=O)N(Cc2ccccc2)C1=O` (stereo unspecified), for which the growth inhibition in experiment [1] is -20.4%; in experiment [2] it was -13.8%; in experiment [3] it was -27.4%; in experiment [4], -19.3%; in experiment [5], -7.4%; in experiment [6], -19.6%.
`CCc1ccc[n+](CCc2c[nH]c3ccccc23)c1`: the growth inhibition in experiment [1] was -13%; in experiment [2] it was -0.45%; in experiment [3], -10%; in experiment [4], 1.35%; in experiment [5] it was 1.35%; in experiment [6] it was -10.5%.
Consider `C#C/C=C/CC1OC(C(Br)CC)CC(Br)C2CC1O2` (stereo unspecified), for which the growth inhibition in experiment [1] is 20.6%; in experiment [2], 16.8%; in experiment [3], 36.4%; in experiment [4] it was 24.4%; in experiment [5] it was 32%; in experiment [6], -18.2%.
Consider `O=C(O)CCCC/C=C/CCCCCCC1C=CCC1` (stereo unspecified), for which the growth inhibition in experiment [1] was -23.4%; in experiment [2], -35.9%; in experiment [3], 9.8%; in experiment [4], 0.7%; in experiment [5] it was -3.65%; in experiment [6], 1.65%.
As for `O=C1OC(c2ccc([N+](=O)[O-])cc2)=N/C1=C\c1ccccc1`, the growth inhibition in experiment [1] is 1.85%; in experiment [2], 4.5%; in experiment [3], 11.1%; in experiment [4] it was 5.45%; in experiment [5], 6.25%; in experiment [6], -11.5%.
As to `CC(C)COC(=N)c1ccccc1C1(O)CCCCC1`, the growth inhibition was -19.9% in experiment [1]; -10.1% in experiment [2]; -9.5% in experiment [3]; -18.8% in experiment [4]; 0.6% in experiment [5]; -17.6% in experiment [6].
On to `CCOC(=O)c1c(C)c2c(n1C)CCC(CCC(C)=O)C2=O` (stereo unspecified), for which the growth inhibition in experiment [1] was 5.6%; in experiment [2], 5.5%; in experiment [3] it was -0.4%; in experiment [4], 14.3%; in experiment [5], 6.7%; in experiment [6], 3.15%.
In the case of `O=c1c2c(-c3ccccc3)c3ccccc3nc2cnn1-c1ccccc1`, the growth inhibition in experiment [1] was -18.4%; in experiment [2] it was -11%; in experiment [3], -18.4%; in experiment [4], -18.4%; in experiment [5] it was -24.9%; in experiment [6] it was -14.2%.
Regarding `O=C(O)C1CCCN1/N=C/c1cccc([N+](=O)[O-])c1` (stereo unspecified), the growth inhibition was -11.1% in experiment [1]; -1.3% in experiment [2]; 9.1% in experiment [3]; -5.4% in experiment [4]; 24.6% in experiment [5]; -11.3% in experiment [6].
`O=C(O)C(O)C(O)C(O)C(O)C(=O)O.[Cu+2]` (stereo unspecified): the growth inhibition is 1.2% in experiment [1]; -6.15% in experiment [2]; 2.25% in experiment [3]; 0% in experiment [4]; -4.4% in experiment [5]; 15.2% in experiment [6].
Consider `N#Cc1[nH]cnc1N`, for which the growth inhibition is -6.95% in experiment [1]; -5.95% in experiment [2]; -11.3% in experiment [3]; -37.5% in experiment [4]; 7.15% in experiment [5]; 4.3% in experiment [6].
For the compound `O=C1OCC/C1=C\c1ccc(Br)cc1`, the growth inhibition in experiment [1] was 7.2%; in experiment [2], -10.2%; in experiment [3], 3.3%; in experiment [4], -29.6%; in experiment [5], 7.5%; in experiment [6], -1.1%.
Turning to `O=C(/C(=N/O)c1ccc(Cl)cc1)c1ccccc1`, the growth inhibition was 99.5% (active) in experiment [1]; 99.5% (active) in experiment [2]; 99.4% (active) in experiment [3]; 99% (active) in experiment [4]; 99.3% (active) in experiment [5]; 99.6% (active) in experiment [6].
For `CC(=O)Nc1ccccc1N`, the growth inhibition in experiment [1] is 15.4%; in experiment [2], 14.9%; in experiment [3], -2.85%; in experiment [4], 4.6%; in experiment [5], -14.3%; in experiment [6], 14.5%.
On to `CC(=O)Nc1c(I)c(C(=O)NC2C(O)OC(CO)C(O)C2O)c(I)c(N(C)C(C)=O)c1I` (stereo unspecified), for which the growth inhibition in experiment [1] was -27.2%; in experiment [2], 4.55%; in experiment [3], -14.2%; in experiment [4], -21.6%; in experiment [5], -21.5%; in experiment [6], -38%.
Regarding `CC(=O)OC1Cc2ccccc2C(OC(C)=O)Cc2ccccc21` (stereo unspecified), the growth inhibition is 29.6% in experiment [1]; 7.4% in experiment [2]; -1.25% in experiment [3]; 1.6% in experiment [4]; 18.4% in experiment [5]; 0.05% in experiment [6].
With `CCCCCCCC/C=C\CCCCCCCC(N)=O`, the growth inhibition is -20.9% in experiment [1]; -34.6% in experiment [2]; -11.5% in experiment [3]; -53% in experiment [4]; -21.1% in experiment [5]; -50% in experiment [6].
